± gives the standard deviation of the averaged measurements.
These molecules were tested on HT-1080 (assay: relative cell viability with RSL3 co-treatment (fraction of control); higher = stronger protection from RSL3-induced ferroptosis (higher viability)). Settings: 10 µM.
For `CC(C)(C)c1cc(C=C(C#N)C#N)cc(C(C)(C)C)c1O` [Tyrphostin 9], the relative cell viability was 0.413 ± 0.021.
Molecule `CC(C)(C)c1cc(C=C(C#N)C#N)cc(Br)c1O` has a relative cell viability of 0.473 ± 0.015.
For `COc1ccc(N(C(=O)Oc2c(C)cccc2C)c2ccnc(Nc3ccc(N4CCN(C)CC4)cc3)n2)c(OC)c1`, the relative cell viability was 0.8133 ± 0.0058.
In the case of `Cn1cc(C2=C(c3cn(C4CCN(Cc5ccccn5)CC4)c4ccccc34)C(=O)NC2=O)c2ccccc21`, the relative cell viability is reported as 0.807 ± 0.061.
`C/C(O)=C(\C#N)C(=O)Nc1cc(Br)ccc1Br` showed a relative cell viability of 0.54 ± 0.085.
For `O=c1[nH]c2ccc(Cl)cc2c(N[C@@H]2CN3CCC2CC3)c1-c1nc2ccccc2[nH]1`, the relative cell viability was 0.63 ± 0.046.
`COc1ccc2c(c1)/C(=C/c1cnc[nH]1)C(=O)N2` gave a relative cell viability of 0.797 ± 0.011.
Molecule `Cc1ccccc1-n1c(Cn2ncc3c(N)ncnc32)nc2cccc(C)c2c1=O` has a relative cell viability of 0.727 ± 0.049.
Molecule `CCN1CCN(C(=O)Cc2ccc(Nc3ncc(F)c(Nc4ccc(C(=O)Nc5ccccc5Cl)cc4)n3)cc2)CC1` [Aurora A Inhibitor I] has a relative cell viability of 0.473 ± 0.13.
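Also: viability read as CCK-8 absorbance at 450 nm in cells co-exposed to the GPX4 inhibitor RSL3, relative to a 0.01% DMSO vehicle control.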
